Screening data from PubChem.
PPARg SRC1 recr: promotes SRC-1 coactivator recruitment by human PPARgamma. activation, % at 8 µM. P37231. PPARgamma-SRC-1 coactivator recruitment biochemical assay. 200,000 compounds, 0.41% hits; in the data active = activation above about 19%
Target sequence (P37231 whole entry, looked up): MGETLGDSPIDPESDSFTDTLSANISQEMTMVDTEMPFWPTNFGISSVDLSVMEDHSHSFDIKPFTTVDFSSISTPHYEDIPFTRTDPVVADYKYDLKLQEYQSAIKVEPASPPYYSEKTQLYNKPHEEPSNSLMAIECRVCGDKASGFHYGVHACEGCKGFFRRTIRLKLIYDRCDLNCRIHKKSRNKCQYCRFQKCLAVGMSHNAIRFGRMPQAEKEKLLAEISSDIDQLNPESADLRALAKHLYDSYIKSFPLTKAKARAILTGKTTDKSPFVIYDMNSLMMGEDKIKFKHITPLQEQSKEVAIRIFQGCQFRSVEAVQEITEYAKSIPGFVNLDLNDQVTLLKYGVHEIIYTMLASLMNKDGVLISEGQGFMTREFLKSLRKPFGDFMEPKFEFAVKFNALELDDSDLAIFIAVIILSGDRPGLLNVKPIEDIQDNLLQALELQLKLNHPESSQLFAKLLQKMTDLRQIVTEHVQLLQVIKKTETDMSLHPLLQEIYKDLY
PPARg SRC2 recr: PPARgamma-driven SRC-2 recruitment agonism | PPARgamma LBD-SRC-2 recruitment, biochemical | activation, % at 8 µM | 200,000 compounds, 0.34% hits; in the data active = activation above about 22%
TR-FRET SRC-2 ct: TR-FRET artefact, counter-screen to PPARgamma/SRC-2 agonist assay; hits give high values; AID 1049; 200,000 compounds, 0.4% hits; TR-FRET ratio at 8 µM
SRC3 TRFRET art: flags TR-FRET format artefacts in PPARgamma SRC-3 recruitment agonist screen. TR-FRET ratio at 8 µM. 99,000 compounds, 0.39% hits. TR-FRET artefact counter-screen, PPARgamma/SRC-3 format; hits give high values
PPARg SRC3 recr: promotes SRC-3 coactivator recruitment by human PPARgamma. P37231. biochemical PPARgamma/SRC-3 coactivator recruitment assay. activation, % at 8 µM. 200,000 compounds, 0.26% hits. AID 731; in the data active = activation above about 23%
SRC1 TRFRET art: counter-screen for PPARgamma SRC-1 recruitment agonists: TR-FRET artefact; TR-FRET detection artefact counter-screen, emission ratio; hits give high values; TR-FRET ratio at 8 µM; 99,000 compounds, 0.34% hits; AID 1051; in the data active = TR-FRET ratio above about 2300
Hits are given with their value; - = inactive; . = no result shown. Shown are actives, neighbours in structure and some others; about 0.84% of the full set was active somewhere. Rule as the data show it, unless noted: active = TR-FRET ratio above about 2000; inactive = the rest.

SMILES	PPARg SRC1 recr	PPARg SRC2 recr	TR-FRET SRC-2 ct	SRC3 TRFRET art	PPARg SRC3 recr	SRC1 TRFRET art
CCOc1ccc(-n2nc3c(=S)[nH]nc(C)c3c2C)cc1	-	-	-	2186	-	-
Cc1cc2nc(-c3ccc(SCC(=O)Nc4ccc5c(c4)OCCO5)nc3)[nH]c2cc1C	-	-	2267	.	-	.
O=C(CSc1nc2nc3c(cc2c(=O)n1-c1ccccc1)CCCC3)Nc1cccc2ccccc12	-	-	2372	2727	-	2437
Cc1cc(C)n(-c2ccc(Cl)c(C(=O)O)c2)n1	-	-	-	-	-	-
COc1ccc2[nH]c3ccccc3c2c1	-	-	-	.	-	.
CCN(CC)C(=O)Cn1c(=O)n(-c2ccccc2)c(=O)c2c3c(sc21)CCC3	-	22	2144	.	-	.
CC(NC(=O)CCC1COc2ccccc2O1)c1ccccc1 (centres undefined)	-	-	-	.	-	.
COC(=O)c1ccc(COC(=O)c2ccc(S(=O)(=O)N3CCC(C)CC3)cc2)o1	21	-	-	.	-	.
COc1cc(C(CC(=O)O)n2cnnn2)ccc1OC(C)C (centres undefined)	-	-	-	-	-	-
O=C(COc1ccccc1-c1ccccc1)NCc1ccco1	54	-	-	-	-	4796
O=C(CCSCc1ccccc1F)NCc1cccs1	-	-	-	-	-	-
Cc1cc2cc(CNC(=O)c3ccc(S(=O)(=O)N(C)C)cc3)ccc2n1C	-	-	2108	.	-	.
Cc1ccc(-c2nc3ccccc3c(=O)n2CCCN2CCOCC2)cc1	-	-	-	.	-	.
CCN(CC)S(=O)(=O)c1ccc(N2CCOCC2)c(NC(=O)c2cc(-c3ccccn3)nc3ccccc23)c1	-	-	-	2191	-	2421
CC(=O)CSc1ccc(-c2nc3cc(C)c(C)cc3[nH]2)cn1	-	-	-	-	-	-
S=C(Nc1ccc2nsnc2c1)NC1CCCCC1	-	-	-	-	-	2457
Cn1cc(CC(=O)NCCN2CCOCC2)c2ccccc21	-	-	-	-	-	-
Cc1nc(N2CCN(S(=O)(=O)c3ccc(F)cc3)CC2)c2c(-c3cccs3)csc2n1	-	-	2641	2853	-	3173
O=C(O)CCn1cc(C2CC(c3ccccc3)=NN2c2ccccc2)c(-c2ccccc2)n1 (centres undefined)	-	-	-	-	-	-
CCc1cc2ccc(OC)cc2nc1SCC(=O)NNC(=O)c1ccco1	-	-	2005	-	-	-
O=C(c1cn(-c2ccccc2)nc1-c1cccs1)N1CCN(c2ccc(F)cc2)CC1	-	-	2165	.	-	.
CCOC(=O)C1=NN(c2cccc(Cl)c2)C2=NC(C)=C(C(=O)OC)C(c3cccs3)N12 (centres undefined)	-	27	-	.	-	.
S=C(c1cn(CCOc2cccc3ccccc23)c2ccccc12)N1CCCC1	-	-	3070	3153	-	3691
C/C(=N\Nc1nc2ccccc2[nH]1)c1ccc(C)o1	-	-	-	2059	-	-
O=C(CSc1nc2cc(Cl)ccc2s1)c1cc2ccccc2o1	-	-	2199	.	-	.
SMILES	PPARg SRC1 recr	PPARg SRC2 recr	TR-FRET SRC-2 ct	SRC3 TRFRET art	PPARg SRC3 recr	SRC1 TRFRET art
CCN(CC)c1ccc(N=Cc2ccc(N(CC)CC)cc2O)cc1	-	27	-	.	41	.
Cc1c(N=Cc2nc3ccccc3n2C)c(=O)n(-c2ccccc2)n1C	-	-	-	.	-	.
O=C(NCCO)C1CCN(C(=O)c2ccc(-c3ccccc3)cc2)CC1	-	-	-	-	-	-
O=C(CSc1nnc2c3ccccc3c3ccccc3c2n1)Nc1ccccc1	64.0	-	-	.	-	.
CN=C1CC(SC)=C1c1ccc(C)cc1	-	24	-	.	-	.
CCC(C)NC(=O)CSc1nnc(-c2c[nH]c3ccccc23)o1 (centres undefined)	-	-	-	-	-	-
CN(Cc1ccccc1)C(=O)c1ccccc1Br	-	-	-	-	-	-
COc1ccc(C(=O)CSc2nnc(CNC(=O)c3ccco3)n2C)cc1	-	-	-	-	-	-
O=S1(=O)CC2N=C(N(Cc3ccc(F)cc3Cl)c3ccccc3F)SC2C1 (centres undefined)	-	25	-	-	-	-
O=c1c(/C=N/OCc2ccc(Cl)cc2Cl)c[nH]n1-c1cccc(Cl)n1	-	-	2085	-	-	-
COC(=O)Cn1c(=NC(=O)c2cc(-c3cccs3)nc3ccccc23)sc2cc(S(N)(=O)=O)ccc21	-	-	-	-	-	-
COc1ccc([N+](=O)[O-])cc1NC(=S)NC(NC(=O)C(c1ccccc1)c1ccccc1)C(Cl)(Cl)Cl (centres undefined)	-	-	2107	.	-	.
CCOC(=O)C1C(=O)C=C(c2ccc(C)cc2)CC1c1ccccc1 (centres undefined)	-	-	2001	-	-	-
C/C(N)=C(/C#N)C(=O)CSc1nnc(Nc2cccc(C)c2C)s1	-	-	-	.	-	.
O=C(CCCCCn1c(=S)[nH]c2ccc(N3CCOCC3)cc2c1=O)NCc1ccc2c(c1)OCO2	-	-	-	3424	-	-
COc1ccc(/C=C/C(=O)OCC(=O)Nc2cc(C(F)(F)F)ccc2Cl)cc1	-	-	-	-	-	-
COc1ccccc1CNC(=O)c1ccc2c(=O)n(CCCN3CCCC3=O)c(=S)[nH]c2c1	-	-	-	-	-	-
COCc1c(C(=O)OCC(=O)NCCN2C(=O)CSC2=O)oc2ccccc12	-	-	-	-	-	-
CC(C)/C=N/Nc1nc(-c2ccc(Br)cc2)cs1	-	-	-	-	-	-
COc1ccc(CNC(=O)C(=O)NCC2OCCN2S(=O)(=O)c2cccs2)cc1 (centres undefined)	-	-	-	-	-	-
Cc1cc(SCC(=O)Nc2cccc(S(=O)(=O)N3CCOCC3)c2)nc2ccccc12	-	-	-	2197	-	-
CC/C(C)=N/NC(=O)c1[nH]c2ccc(C)cc2c1-c1ccccc1	-	-	1988	-	-	-
CCOC(=O)c1sc(=NC(=O)c2ccc(OC(C)C)cc2)n(C)c1C	43	-	-	-	-	-
COC(=O)c1ccc2c(c1)SC1=C(CCCC1=O)N2	-	-	2074	.	-	.
Cc1cc(N2CCC(C(=O)NC3CCCCC3)CC2)nc(-c2ccccc2)n1	-	-	-	2155	-	-
SMILES	PPARg SRC1 recr	PPARg SRC2 recr	TR-FRET SRC-2 ct	SRC3 TRFRET art	PPARg SRC3 recr	SRC1 TRFRET art
Cc1ccc2nc(-c3cccnc3SCC(=O)N3c4ccccc4CC3C)[nH]c2c1 (centres undefined)	-	-	2147	.	-	.
CC1(C)Cc2ccccc2-c2nc3n(c(=O)c21)CCS3	-	-	-	-	-	-
O=C(CCCn1c(=S)[nH]c2ccccc2c1=O)NCCSCc1ccccc1	-	-	-	-	-	-
CCC(Br)C(=O)Nc1ccc(OC)cc1 (centres undefined)	-	-	-	-	-	-
CC1CCCCC1NC(=O)COC(=O)CNC(=O)c1cccc(F)c1 (centres undefined)	-	-	-	-	-	-
COc1ccc(C2(O)CCN(CC(=O)Nc3nccs3)CC2)c(OC)c1	-	-	1972	.	-	.
